Of roughly 7,900 targets only a part is listed; those with a hit were picked by preference. About 0.6% of all pairs of compound and target were hits. Values without a mark were called inactive.
How the values were obtained:
Experiment in all cases: log2 fold change, soluble protein after heating vs DMSO (PISA); higher = thermal stabilisation; K562 cells, 10 uM, 30 min; active = over 0.2 and 3.5 SD of the protein, either way, in both replicates (recomputed)
[1] = compound: CC[C@@H]1C(=O)N(C)c2cnc(Nc3ccc(C(=O)NC4CCN(C)CC4)cc3OC)nc2N1C1CCCC1
Outline: (§1)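 K562 cells at 2×10^6 cells/mL were treated for 30 min with 10 μM compound, and aliquots were heated for 3 min over 48°C-58°C before pooling. Extraction used PBS with 0.5% NP-40 at 4°C, and soluble protein was the supernatant after 21,000xg for 90 min, measured by TMTpro 16plex LC-MS/MS with channel sums equalised. Thermal stability values, relative to control samples and from duplicates, are log2 fold changes.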

[2] = compound: CC[C@H](C)N1C=C(C2=C(C=C(C=C21)C3=CN=C(C=C3)N4CCNCC4)C(=O)NCC5=C(C=C(NC5=O)C)C)C
Outline: as §1

[3] = compound: CC[C@H](C)[C@@H](C(=O)N[C@@H]([C@@H](C)O)C(=O)N[C@@H](CC(C)C)C(=O)[C@]1(CO1)C)NC(=O)[C@H]([C@@H](C)CC)N(C)C(=O)C [epoxomicin]
Outline: as §1

[4] = compound: CCn1c(C(=O)N(C2CC2)C2CC2)cc2c3c(ncn3C)c(Nc3cc(C)n(C)n3)nc21
Outline: as §1

[5] = compound: CCn1cc(-c2ccnc3[nH]c(-c4cccc(CN(C)C)c4)cc23)c(-c2ccc(NC(=O)N(C)C)cc2)n1
Outline: as §1

[6] = compound: CN(C)CC(=O)Nc1ccc2[nH]c(=O)c3ccccc3c2c1
Outline: as §1

[7] = compound: CN(CCOC1=CC=C(C=C1)C[C@H]2C(=O)NC(=O)S2)C3=CC=CC=N3 (racemic) [rosiglitazone]
Outline: as §1

[8] = compound: CN1C2=C(C3=C1C(=O)N(N=C3)CC4=CC(=CC=C4)N)SC(=C2)S(=O)C
Outline: as §1

[9] = compound: CN1CCC(CNc2ccc3ncc(-c4cccc(OC(F)(F)F)c4)n3n2)CC1
Outline: as §1

[10] = compound: CN1CCN(CCOc2cc(OC3CCOCC3)c3c(Nc4c(Cl)ccc5c4OCO5)ncnc3c2)CC1 [saracatinib]
Outline: as §1

[11] = compound: CN1CC[C@H](c2c(O)cc(O)c3c(=O)cc(-c4ccccc4Cl)oc23)[C@H](O)C1 [alvocidib]
Outline: as §1

[12] = compound: CN1CCc2c(c3ccccc3n2Cc2ccc(C(=O)NO)cc2)C1 [Tubastatin A]
Outline: as §1

[13] = compound: CNC(=O)C1=CC=CC=C1NC2=NC(=NC=C2Cl)NC3=C(C=C(C=C3)N4CCOCC4)OC
Outline: as §1

[14] = compound: CNC(=O)c1ccc(Nc2ncc(C(F)(F)F)c(NCc3nccnc3N(C)S(C)(=O)=O)n2)cc1 [defactinib]
Outline: as §1

[15] = compound: CNCc1ccc(-c2[nH]c3cc(F)cc4c3c2CCNC4=O)cc1 [rucaparib]
Outline: as §1

[16] = compound: CNc1nc(-c2ccc3c(N)n[nH]c3c2)cc(N2C[C@@H](C(=O)NC3CCCCC3)CC[C@H]2C)n1
Outline: as §1

[17] = compound: COC(=O)N[C@@H](C)CNc1nccc(-c2cn(C(C)C)nc2-c2cc(Cl)cc(NS(C)(=O)=O)c2F)n1 [encorafenib]
Outline: as §1

[18] = compound: COC(=O)[C@H](CCSC)NC(=O)C1=C(C=C(C=C1)NC[C@H](CS)N)C2=CC=CC=C2
Outline: as §1

[19] = compound: CN1CCN(c2nc(C3=C(c4c[nH]c5ccccc45)C(=O)NC3=O)c3ccccc3n2)CC1 [sotrastaurin]
Outline: as §1

[20] = compound: CC[C@@H]1C(=O)N(C)c2cnc(Nc3ccc(C(=O)N[C@H]4CC[C@H](N5CCN(CC6CC6)CC5)CC4)cc3OC)nc2N1C(C)C [volasertib]
Outline: as §1

Chain of UniProt P30414 (P30414 whole entry, looked up): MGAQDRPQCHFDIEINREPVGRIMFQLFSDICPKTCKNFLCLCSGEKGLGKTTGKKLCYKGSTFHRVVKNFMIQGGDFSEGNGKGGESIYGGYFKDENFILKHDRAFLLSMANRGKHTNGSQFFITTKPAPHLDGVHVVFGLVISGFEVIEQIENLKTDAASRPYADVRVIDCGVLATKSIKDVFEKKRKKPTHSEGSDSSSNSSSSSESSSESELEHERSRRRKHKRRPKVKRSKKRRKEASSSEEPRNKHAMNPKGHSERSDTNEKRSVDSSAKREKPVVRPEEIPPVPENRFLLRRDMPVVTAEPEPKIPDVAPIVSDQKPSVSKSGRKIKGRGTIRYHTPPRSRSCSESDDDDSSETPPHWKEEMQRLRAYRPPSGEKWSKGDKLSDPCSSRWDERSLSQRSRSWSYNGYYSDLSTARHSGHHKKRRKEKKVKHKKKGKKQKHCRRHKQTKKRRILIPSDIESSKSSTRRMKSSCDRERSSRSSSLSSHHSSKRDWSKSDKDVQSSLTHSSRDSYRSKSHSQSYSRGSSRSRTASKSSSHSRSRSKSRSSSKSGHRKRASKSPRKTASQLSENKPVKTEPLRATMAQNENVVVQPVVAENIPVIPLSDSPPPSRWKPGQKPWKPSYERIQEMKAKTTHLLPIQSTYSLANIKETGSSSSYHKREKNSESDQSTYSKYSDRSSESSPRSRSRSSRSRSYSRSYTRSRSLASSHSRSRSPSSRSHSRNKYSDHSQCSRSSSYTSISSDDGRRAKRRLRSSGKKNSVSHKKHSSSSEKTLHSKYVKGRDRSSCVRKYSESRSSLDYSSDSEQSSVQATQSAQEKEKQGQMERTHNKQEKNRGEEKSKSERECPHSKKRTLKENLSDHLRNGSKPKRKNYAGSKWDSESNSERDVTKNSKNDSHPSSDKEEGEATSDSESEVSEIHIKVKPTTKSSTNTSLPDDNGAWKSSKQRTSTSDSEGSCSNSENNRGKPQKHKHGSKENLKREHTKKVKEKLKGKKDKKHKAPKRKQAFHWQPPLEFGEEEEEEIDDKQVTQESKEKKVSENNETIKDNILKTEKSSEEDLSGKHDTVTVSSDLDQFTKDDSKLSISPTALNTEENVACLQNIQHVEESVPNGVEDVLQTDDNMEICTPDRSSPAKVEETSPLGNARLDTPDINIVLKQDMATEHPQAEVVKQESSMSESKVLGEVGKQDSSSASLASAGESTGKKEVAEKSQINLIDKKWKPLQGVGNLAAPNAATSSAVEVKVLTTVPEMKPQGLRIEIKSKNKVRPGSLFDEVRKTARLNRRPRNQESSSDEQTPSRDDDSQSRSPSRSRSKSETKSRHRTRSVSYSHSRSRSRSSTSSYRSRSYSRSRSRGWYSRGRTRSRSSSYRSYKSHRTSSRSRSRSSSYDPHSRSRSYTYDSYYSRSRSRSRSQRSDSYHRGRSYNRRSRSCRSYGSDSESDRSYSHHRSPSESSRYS
Chain of UniProt Q9UQ49 (Q9UQ49 whole entry, looked up): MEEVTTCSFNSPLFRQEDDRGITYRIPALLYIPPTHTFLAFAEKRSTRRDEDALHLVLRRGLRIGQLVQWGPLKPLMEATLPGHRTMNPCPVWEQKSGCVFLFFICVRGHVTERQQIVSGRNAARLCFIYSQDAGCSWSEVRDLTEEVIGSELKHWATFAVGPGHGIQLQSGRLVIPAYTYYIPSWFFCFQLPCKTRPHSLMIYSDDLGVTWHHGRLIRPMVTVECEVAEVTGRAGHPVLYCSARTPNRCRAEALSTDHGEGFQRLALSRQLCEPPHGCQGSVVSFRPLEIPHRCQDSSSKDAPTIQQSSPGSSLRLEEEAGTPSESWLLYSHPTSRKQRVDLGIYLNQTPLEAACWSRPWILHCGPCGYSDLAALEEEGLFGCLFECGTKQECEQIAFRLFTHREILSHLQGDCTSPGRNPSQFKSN
Chain of UniProt Q5VVJ2 (Q5VVJ2 whole entry, looked up): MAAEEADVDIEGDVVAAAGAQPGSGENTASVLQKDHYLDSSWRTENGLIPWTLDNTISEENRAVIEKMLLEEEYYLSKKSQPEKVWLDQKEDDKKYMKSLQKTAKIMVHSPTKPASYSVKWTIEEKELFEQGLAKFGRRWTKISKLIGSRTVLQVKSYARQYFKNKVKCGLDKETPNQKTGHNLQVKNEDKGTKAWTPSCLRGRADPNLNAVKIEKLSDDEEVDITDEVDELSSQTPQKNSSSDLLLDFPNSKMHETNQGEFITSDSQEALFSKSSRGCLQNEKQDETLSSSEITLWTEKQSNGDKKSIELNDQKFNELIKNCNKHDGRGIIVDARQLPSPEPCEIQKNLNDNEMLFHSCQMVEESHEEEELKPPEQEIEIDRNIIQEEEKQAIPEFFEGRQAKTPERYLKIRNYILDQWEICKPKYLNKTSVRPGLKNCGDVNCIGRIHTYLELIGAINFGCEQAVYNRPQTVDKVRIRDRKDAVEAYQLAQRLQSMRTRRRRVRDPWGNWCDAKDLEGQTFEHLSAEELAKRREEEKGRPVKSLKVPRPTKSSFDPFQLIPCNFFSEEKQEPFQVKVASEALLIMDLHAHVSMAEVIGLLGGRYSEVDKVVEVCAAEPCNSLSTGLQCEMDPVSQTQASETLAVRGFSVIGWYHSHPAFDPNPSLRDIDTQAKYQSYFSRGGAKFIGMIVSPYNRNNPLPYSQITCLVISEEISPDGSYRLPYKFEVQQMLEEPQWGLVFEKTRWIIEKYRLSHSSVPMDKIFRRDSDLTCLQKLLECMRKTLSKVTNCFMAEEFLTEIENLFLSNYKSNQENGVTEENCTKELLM
Chain of UniProt O60890 (O60890 whole entry, looked up): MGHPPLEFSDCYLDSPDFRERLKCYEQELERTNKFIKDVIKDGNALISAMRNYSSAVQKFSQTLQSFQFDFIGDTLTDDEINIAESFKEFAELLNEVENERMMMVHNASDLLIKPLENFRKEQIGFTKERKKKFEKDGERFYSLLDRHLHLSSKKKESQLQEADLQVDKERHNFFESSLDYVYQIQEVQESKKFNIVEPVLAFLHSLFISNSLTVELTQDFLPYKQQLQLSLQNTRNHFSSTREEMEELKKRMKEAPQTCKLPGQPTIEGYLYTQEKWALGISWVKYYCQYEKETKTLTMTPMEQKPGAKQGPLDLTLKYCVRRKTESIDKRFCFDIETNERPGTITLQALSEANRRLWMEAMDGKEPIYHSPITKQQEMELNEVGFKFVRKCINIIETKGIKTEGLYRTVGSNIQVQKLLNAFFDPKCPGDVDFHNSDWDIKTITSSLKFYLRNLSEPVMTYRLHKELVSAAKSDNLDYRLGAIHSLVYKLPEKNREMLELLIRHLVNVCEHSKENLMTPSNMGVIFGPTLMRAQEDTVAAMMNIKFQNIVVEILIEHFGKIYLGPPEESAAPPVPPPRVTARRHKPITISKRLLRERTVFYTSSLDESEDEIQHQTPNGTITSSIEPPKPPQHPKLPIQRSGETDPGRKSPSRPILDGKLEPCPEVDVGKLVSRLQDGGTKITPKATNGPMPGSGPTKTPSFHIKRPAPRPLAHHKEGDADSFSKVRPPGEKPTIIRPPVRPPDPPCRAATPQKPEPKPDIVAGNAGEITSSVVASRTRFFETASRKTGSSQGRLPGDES
Chain of UniProt Q9Y6X9 (Q9Y6X9 whole entry, looked up): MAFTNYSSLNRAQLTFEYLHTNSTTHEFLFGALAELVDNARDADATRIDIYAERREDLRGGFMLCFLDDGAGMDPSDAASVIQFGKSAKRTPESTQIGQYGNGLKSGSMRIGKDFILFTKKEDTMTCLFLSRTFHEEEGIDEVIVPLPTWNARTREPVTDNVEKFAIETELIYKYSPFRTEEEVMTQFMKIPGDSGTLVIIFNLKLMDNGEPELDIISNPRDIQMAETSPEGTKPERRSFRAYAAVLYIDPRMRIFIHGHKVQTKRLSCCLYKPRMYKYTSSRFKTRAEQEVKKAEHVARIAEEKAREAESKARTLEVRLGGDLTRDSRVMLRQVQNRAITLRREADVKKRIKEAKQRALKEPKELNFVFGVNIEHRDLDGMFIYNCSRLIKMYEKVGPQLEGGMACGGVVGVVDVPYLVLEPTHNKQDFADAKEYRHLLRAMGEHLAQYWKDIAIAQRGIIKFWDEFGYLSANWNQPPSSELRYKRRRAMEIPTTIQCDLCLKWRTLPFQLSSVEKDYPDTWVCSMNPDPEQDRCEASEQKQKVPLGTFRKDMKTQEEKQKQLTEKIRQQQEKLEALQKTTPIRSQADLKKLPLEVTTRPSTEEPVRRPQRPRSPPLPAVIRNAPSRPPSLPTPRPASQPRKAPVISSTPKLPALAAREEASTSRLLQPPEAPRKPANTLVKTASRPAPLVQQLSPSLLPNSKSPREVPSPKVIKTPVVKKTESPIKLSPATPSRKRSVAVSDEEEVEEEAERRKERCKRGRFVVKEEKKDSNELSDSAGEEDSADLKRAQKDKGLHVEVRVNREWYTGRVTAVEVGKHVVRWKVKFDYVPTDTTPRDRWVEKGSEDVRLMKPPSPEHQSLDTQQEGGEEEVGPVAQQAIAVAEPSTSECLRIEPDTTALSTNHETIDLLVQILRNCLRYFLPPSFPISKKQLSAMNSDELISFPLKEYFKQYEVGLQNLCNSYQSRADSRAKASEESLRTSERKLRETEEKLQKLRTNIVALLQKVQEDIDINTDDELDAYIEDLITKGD
Chain of UniProt P03891 (P03891 whole entry, looked up): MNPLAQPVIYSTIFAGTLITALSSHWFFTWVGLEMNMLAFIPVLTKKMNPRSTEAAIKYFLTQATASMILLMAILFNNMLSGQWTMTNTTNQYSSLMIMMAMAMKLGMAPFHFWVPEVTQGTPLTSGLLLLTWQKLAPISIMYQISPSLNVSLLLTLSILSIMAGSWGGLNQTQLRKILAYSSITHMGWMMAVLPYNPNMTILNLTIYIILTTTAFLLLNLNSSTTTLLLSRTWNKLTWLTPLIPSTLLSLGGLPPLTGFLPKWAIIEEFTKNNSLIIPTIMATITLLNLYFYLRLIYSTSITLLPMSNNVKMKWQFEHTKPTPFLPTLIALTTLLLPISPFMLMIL

Target | log2 fold change [1] | log2 fold change [2] | log2 fold change [3] | log2 fold change [4] | log2 fold change [5] | log2 fold change [6] | log2 fold change [7] | log2 fold change [8] | log2 fold change [9] | log2 fold change [10] | log2 fold change [11] | log2 fold change [12] | log2 fold change [13] | log2 fold change [14] | log2 fold change [15] | log2 fold change [16] | log2 fold change [17] | log2 fold change [18] | log2 fold change [19] | log2 fold change [20]
OGFOD2 (UniProt Q6N063) | -0.007 | -0.019 | 0.08 | -0.033 | -0.372 (active) | 0.035 | -0.027 | 0.147 | -0.112 | 0.095 | -0.035 | -0.08 | 0.094 | -0.076 | -0.029 | 0.009 | 0.133 | 0.032 |  | 
NDUFA7 (UniProt M0R0N0) |  |  |  | -0.017 |  | -0.092 | 0.081 |  |  |  |  |  | -0.195 | 0.076 |  |  |  | 0.093 | 0.201 | 
MYSM1 (UniProt Q5VVJ2) | -0.17 |  |  |  |  |  | 0.157 |  |  |  |  |  |  |  | 0.003 |  | 0.13 |  | -0.294 | 
NDFIP1 (UniProt Q9BT67) | 0.211 | -0.2 | 0.102 | 0.056 | 0.224 | 0.152 | 0.108 | 0.175 | -0.062 | -0.274 | -0.088 | 0.056 | 0.124 | 0.015 | 0.286 | -0.187 | -0.001 | -0.115 | -0.028 | 
OSBPL2 (UniProt Q9H1P3) |  |  |  |  |  |  |  |  |  |  | -0.197 |  |  |  |  |  |  |  |  | 0.025
ORC3 (UniProt Q9UBD5) | -0.167 |  |  |  |  |  |  |  |  |  |  |  |  |  | 0.061 |  | 0.032 |  |  | 
OPHN1 (UniProt O60890) | 0.036 | -0.016 | 0.043 | -0.019 | -0.143 |  | 0.121 | 0.108 | -0.095 | -0.033 | 0.094 | -0.008 | -0.036 |  | -0.011 | -0.01 | 0.038 |  | 0.011 | 
NIPSNAP2 (UniProt C9J7B1) |  |  |  |  |  |  | -0.065 |  |  |  |  |  |  |  |  |  |  |  | -0.073 | 
MTFR1L (UniProt Q9H019) |  | 0.036 | 0.023 | -0.145 | -0.186 | 0.08 | -0.019 | 0.013 | -0.296 | 0.052 | -0.106 | 0.052 | -0.024 | -0.085 |  | -0.054 |  | -0.14 | -0.037 | -0.586 (active)
NA, A0A494C071 | -1.54 (active) | 0.38 | -0.11 |  | 0.189 | -0.122 | 0.125 | -0.028 | -1.73 (active) | 0.033 | 0.062 | -0.197 |  | 0.044 | -0.359 | -0.062 | 0.027 | 0.124 |  | 
NECTIN2 isoform 2 (UniProt Q92692) | 0.175 | 0.106 | -0.132 | 0.05 | -0.104 | -0.063 | -0.151 | -0.146 | 0.318 | 0.188 |  |  | 0.062 | 0.11 | -0.039 | 0.158 | 0.077 | 0.049 | 0.288 | 
NUDT7 (UniProt P0C024) |  | 0.187 | -0.067 | 0.058 | -0.055 |  | 0.038 |  | 0.322 |  |  | -0.045 | 0.052 |  |  |  |  |  | 0.035 | 
NCK1 (UniProt P16333) |  | 0.109 | -0.053 | -0.312 |  | 0.044 | 0.223 | 0.027 |  | -0.198 | -0.005 | 0.126 | -0.071 | -0.125 |  | 0.158 |  | -0.122 | -0.521 (active) | -0.306
NKTR (UniProt P30414) |  |  |  | -0.102 |  |  | 0.39 |  |  |  |  |  | 0.939 (active) |  |  |  |  |  |  | -0.152
MORC2 (UniProt Q9Y6X9) |  |  | 0.118 | -0.347 |  |  | 0.106 |  |  |  |  |  | 0.124 |  |  |  |  |  |  | -0.8 (active)
NUMBL (UniProt Q9Y6R0) |  | 0.073 | -0.01 | 0.023 | 0.007 | -0.023 | -0.051 | 0.041 | -0.259 | -0.088 | 0.07 |  | 0.144 | -0.101 |  | -0.015 |  | 0.098 | -0.412 (active) | 0.019
MYO19 (UniProt Q96H55) |  | 0.011 | 0.097 | -0.138 | -0.215 | -0.081 | 0.121 | 0.076 | 0.404 | -0.066 | 0.001 |  | -0.046 | 0.093 |  | 0.09 |  | 0.103 |  | 0.007
NEU3 isoform 2 (UniProt Q9UQ49) |  |  |  | -0.074 |  |  |  |  |  |  |  |  | 0.091 |  |  |  |  |  | 0.004 | -0.158
NAP1L1 (UniProt B7Z9C2) | -0.118 | -0.008 |  | -0.132 | 0 | -0.244 | 0.146 | -0.053 | -0.152 | -0.168 |  |  | 0.041 | -0.117 | -0.041 | -0.706 | -0.114 | -0.007 |  | 
MLH1 (UniProt P40692) |  |  | 0.11 |  | 0.073 |  | 0.264 | 0.268 | 0.112 | -0.103 | -0.235 | 0.158 |  |  |  | -0.168 |  |  |  | -0.385
MOB3B (UniProt Q86TA1) |  | -0.045 |  | 0.149 | -0.016 | 0.034 | 0.202 |  | -0.159 |  | -0.428 | -0.03 | -0.324 | -0.252 |  |  |  | 0.078 |  | -0.633 (active)
NA isoform 3 (UniProt Q4G0T1) |  | 0.026 |  | 0.004 |  | -0.019 | 0.008 | -0.008 |  | -0.011 | 0.039 | 0.04 | 0.007 | 0.034 |  | -0.053 |  | -0.001 | 0.035 | -0.051
NA (UniProt J3KR12) |  | -0.021 | 0.079 |  |  |  | 0.148 |  |  |  |  |  |  |  |  |  |  |  |  | 
MT-ND2 (UniProt P03891) |  | -0.113 |  | -0.007 | 0.106 | 0.195 | 0.04 | -0.13 | 0.033 | -0.183 | -0.321 | -0.044 | 0 | -0.008 |  | -0.295 |  | 0.085 |  | -0.021
MRM2 (UniProt Q9UI43) |  | 0.008 |  | 0.065 |  | -0.122 |  | -0.042 |  | 0.173 | -0.364 | -0.07 | 0.033 | -0.24 |  | 0.004 |  | 0.101 |  | -0.083
MXRA7 isoform 3 (UniProt P84157) |  |  |  |  |  |  |  |  |  |  |  |  |  |  |  |  |  |  |  | -0.01
